Source: the supplement of paper PMC6555819

Experiments:
Experiment in all cases: PBM binding z-score (relative to random genomic background probes); higher = stronger binding; sequences stand for … in GC…GCGATTGACAGCGTAGAATGAAGG
[1] = tested on: RARb homodimer (NR concentration 270 nM)
Summary of the method: (§1)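 For binding z-scores, the reference was random background probes on custom Agilent 4×180K protein-binding microarrays. These arrays were incubated 1 h with ligand-free nuclear receptor dimers in PBS pH 7.4, 2% milk, 0.02% Triton X-100, 1 mM DTT, 0.2 mg/mL BSA and 0.4 mg/ml salmon testes DNA. Fluorescence was scanned after antibody detection of each partner (one per run) and regression-normalized.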

[2] = tested on: RARg:RXRa (NR concentration 270 nM, RXRa partner concentration 90 nM)
Summary of the method: as §1

[3] = tested on: RARg homodimer (NR concentration 270 nM)
Summary of the method: as §1

[4] = tested on: RXRa DBDmut IVT, anti-RXR (DBD mutation: RXRa K156A/R161A, NR concentration 90 nM)
Summary of the method: as §1

[5] = tested on: RXRa homodimer (NR concentration 180 nM)
Summary of the method: as §1

[6] = tested on: THRa:RXRa (NR concentration 90 nM, RXRa partner concentration 90 nM)
Summary of the method: as §1

[7] = tested on: THRa homodimer (NR concentration 90 nM)
Summary of the method: as §1

[8] = tested on: VDR homodimer (NR concentration 270 nM)
Summary of the method: as §1

Sequence	PBM binding z-score [1]	PBM binding z-score [2]	PBM binding z-score [3]	PBM binding z-score [4]	PBM binding z-score [5]	PBM binding z-score [6]	PBM binding z-score [7]	PBM binding z-score [8]
CTAACGAGGGCATGAGTTGATAGCAAATGCCGAT	0.671	1.31	1.61	2.41	1.06	1.2	0.0031	1.43
TCTTGTAGATCTAGCAGGTTAAGAAAGCCTGAGT	0.195	-0.205	-0.19	0.705	0.231	0.286	-0.115	-0.0564
CCTCGGAGGACAACAGGAGGTCAGAGCAGCCAGA	3.68	3.56	3.45	-0.0172	2.05	2.86	1.04	1.14
TTACCAAGGTGAAAGATCGTTGATGCACGCCTTG	0.0757	0.744	0.398	-0.161	1.06	1.42	0.109	-0.339
TCTTGTAGAGCAAGCAGGTTAAGAAAGCCTGAGT	-0.297	-0.441	-0.538	-0.187	-0.0799	-0.2	-1.05	-0.461
GCAGACAGGTGAAACGCAGGTAACGCAGGGTGGC	0.284	1.13	0.47	-0.945	0.641	1.51	-0.416	-0.757
CGTCCAAGGTCAAGGTCAGTGAAAGAGACTCGAA	5.29	6.79	7.8	3.95	6.28	4.39	3.78	2.89
CGTCCAAGGTTAGCAGGTCAGTGAAAGCGACGTG	3.14	2.7	2.6	0.446	2.04	2.07	0.653	0.443
GCGACTGGGGCAAAGCAGGTTACGATAAGGTTGG	1.04	0.351	0.644	-0.265	0.354	2.97	0.0259	-0.24
CCGAGTAGGTTATAGGGCATTCAGGCAACGGTGA	1.33	0.821	0.848	0.485	1.19	0.932	0.256	0.435
GCAGGCAGGTGAAACGCAGGTAACTCAGGGTGGC	-0.0937	0.946	0.484	-0.721	0.329	1.58	-0.371	-0.723
GTACCTAGGTGAATAGGTCGTTGATGAGTAGGCG	1.12	1.85	0.79	-0.37	1.24	1.08	-0.182	0.0472
ATCTCTAGGTAACAAGTTCAGTGCAAGAGAGGAC	1.96	1.28	1.46	0.886	0.703	2.19	1.03	3.19
CGTCCAAGGTCAATGTCAGTGAAAGAGACTCGAA	3.64	5.4	5.96	3.62	4.79	3.57	1.84	2.02
GATACAGGGTCAAGGCCGGAGTACGCGTATTGAT	3.43	5.35	5.4	2.23	5.79	3.46	1.03	1.78
TCGAGTGGGTTACCAATGGGGCATTCAGCTTTCT	0.278	0.678	-0.504	-0.00783	0.312	-0.369	-1.25	-1.02
CCTTACGGGTCACTGACAGGTTAGAGCATTTGGA	3.12	5.7	4.77	1.55	5.51	2.68	0.0773	0.83
ACTACTAGTTGAGACGAGGGCAACCGATAGGTTG	1.18	0.816	0.767	0.00344	0.506	2.46	0.219	0.599
AGTCTAAGTTCACTAGGTAACGTAAGATTCAGCT	2.21	3.35	3.69	4.47	2.31	2.27	0.878	4.71
GCGACTGGGGCAAAGCTGGTTACCATAAGGTTGG	0.208	0.0391	0.0418	0.0315	-0.0119	0.398	-0.232	-0.208
TCTCGGAGTACACGAAAGGTCAGAGCTCGACATC	4.24	3.91	3.72	1.14	3.87	3.02	0.15	0.908
CAAACTAGGTCCAGGTCAAAGTCGGTTTGTGCCA	3.03	2.6	2.27	1.62	2.37	3.31	2.79	2.49
ATCGAAAAGTCGAGGTGAGTATAGAGAAAGGGAA	0.0212	0.371	0.476	-0.67	0.323	1.17	0.201	-0.198
CCTCGGAGGACAACAGGAGGCCAGAGCTGCCAGA	0.662	0.553	1.08	-0.152	-0.394	0.476	-0.155	-0.208
CCTCCTGGGCCACGAAAGGTCATTGATTCAGTGA	4.56	4.7	4.3	0.0691	4.89	3.84	0.846	2.04
TCATATAGGTAAACAGGTGAAGGTCCGTAAGTTA	0.91	0.737	0.389	1.36	0.85	0.707	0.377	0.32
AGAACGAGGGCACGCTGAGTTGATAGAAGAGTAG	1.17	1.97	2.31	1.83	1.29	1.91	-0.0196	1.72
TCTTGTGGATCAAAGGTTAAGAAAGCCGAAGCCT	1.42	1.5	0.798	0.751	3.43	1.47	-0.309	-0.0408
